# Source: PubChem
# CYP2C9 inhib – human CYP2C9 inhibition; CYP2C9 Supersomes, luciferin-H conversion, luminescence; inhibition, % at 5 µM; 20% of 96,000 active; AID 777;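 active = blocking of liver enzyme CYP2C9 beyond about 50% at 5 µM, limit read from the data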
# CYP2C19 activ – activators of human cytochrome P450 2C19; recombinant CYP2C19, luciferin-H EGE luminescence; hits give high values; 0 = fully inhibited enzyme, 1 = untreated enzyme; activation factor at 5 µM; 96,000 tested, under 10 active; AID 1025;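 active = activation factor of at least 2 at 5 µM in the primary screen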
# PostGolgi ctrl – inhibits growth of the yeast control strain | inhibition, % at 10 µM | 5% of 98,000 active | efflux-deficient yeast background strain, growth absorbance A615, 16 h
# PostGolgi yeast – growth inhibition of a yeast mutant, post-Golgi transport screen; post-Golgi transport phenotypic cell assay; inhibition, % at 10 µM; 0.9% of 98,000 active; AID 739;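 note: yeast cells grown in 1536-well plates; yeast grown about 18 h at 30C before absorbance read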
# CYP2C9 activ – activators of human CYP2C9; P11712; recombinant CYP2C9, luciferin-H conversion, luminescence; hits give high values; factor 1 = untreated enzyme, 0 = blocked; activation factor at 5 µM; 1.4% of 96,000 active;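 active = activation factor of 2 or more for CYP2C9 at a 5 µM dose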
# CYP2C19 inh – human CYP2C19 inhibition; inhibition, % at 5 µM; P33261; 21% of 96,000 active; CYP2C19 Supersomes, luciferin-H EGE luminescence, 30 min;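 active = CYP2C19 inhibition above a set limit at 5 µM in the primary screen, cut at about 50% in these data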
# Hits are given with their value; . = inactive; / = no result given. Not all results are given here. Cut-off read from the data, not from the text of the source, unless noted: active = inhibition above about 30%; inactive = the rest.
SMILES,CYP2C9 inhib,CYP2C19 activ,PostGolgi ctrl,PostGolgi yeast,CYP2C9 activ,CYP2C19 inh
CC(C)C(NS(=O)(=O)c1cccs1)C(=O)NCc1ccc2c(c1)OCO2 (stereo unspecified),84,.,.,.,.,94
Cn1c(=O)c2ncn(CC(=O)Nc3ccc4c5c(cccc35)CC4)c2n(C)c1=O,.,.,.,.,.,.
N=C1C=CC=C2C1=NC1(CCCCC1)N2O,.,.,.,.,.,.
N#Cc1ccc(-n2c(-c3ccccc3)nnc2-c2ccccc2)cc1C#N,/,/,40.7,.,/,/
O=C(CCC1COc2ccccc2O1)N1CCCC1 (stereo unspecified),.,.,.,.,.,.
